Data as given in the supplement of paper PMC4894684.
Where a name gives a salt, the structure may show the parent alone. ± gives the standard deviation of the averaged measurements.

Test system: Toxoplasma gondii RH (in HFF)
Test: parasite growth relative to the screen mean (all compounds = 100%); higher = less inhibition of parasite growth
Conditions: 5 µM; 72 h; oxygen 21 %
In short: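 Parasite growth was reported relative to the screen mean. In that scale, the mean of all compounds equals 100%, and values are averaged over two screens. Compounds from 10 mM DMSO stocks were pin-transferred to 5 µM final onto confluent human foreskin fibroblasts in 96-well plates, infected within 2 h with RH β-Gal–GFP Toxoplasma (MOI 1:5) and grown 72 h at 21% O2, with parasite number read by a CPRG β-Gal assay against in-plate standard curves. Uninfected host-cell viability was checked with CellTiter-Blue.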

Structure (SMILES) | parasite growth [%]
CN1Cc2ccccc2[C@@H]2c3cccc4[nH]cc(c34)C[C@H]21 | 132 ± 9.8
Oc1ccc2c3c1O[C@H]1c4[nH]c5c(c4C[C@@]4(O)[C@@H](C2)N(CC2CC2)CC[C@]314)C[C@@]1(O)[C@H]2Cc3ccc(O)c4c3[C@@]1(CCN2CC1CC1)[C@H]5O4 [nor-Binaltorphimine dihydrochloride] | 123 ± 3.2
Cc1ncc(CN2CC=C(c3ccccc3)CC2)c(N)n1 | 135 ± 13
CCOC(=O)c1ncn2c1[C@@H]1CCCN1C(=O)c1cc(OC)ccc1-2 | 93.9 ± 12
Ic1cncc(OC[C@@H]2CCN2)c1 | 137 ± 16
NCCc1c[nH]c2ccc(C(N)=O)cc12 [5-Carboxamidotryptamine maleate] | 158 ± 72
CCOC(=O)c1ncc2[nH]c3ccc(OCc4ccccc4)cc3c2c1COC | 83.8 ± 31
NCc1cc(O)no1 [Muscimol] | 154 ± 28
O=C(O)/C=C/CO [trans-4-Hydroxycrotonic acid] | 108 ± 8.3
c1cc(Cc2cnc[nH]2)ccn1 [Immethridine dihydrobromide] | 133 ± 31
CC(C)(C)NCC(O)COc1cccc2[nH]c(C#N)cc12 (stereo not given) [Cyanopindolol hemifumarate] | 130 ± 6.7
c1ccc2c(c1)[I+]c1ccccc1-2 [Diphenyleneiodonium chloride] | < 0
N[C@H](C(=O)O)c1cc(O)no1 [Ibotenic acid] | 136 ± 26
C[N+]1(C)CCc2cc3c(cc2[C@H]1[C@@H]1OC(=O)c2c1ccc1c2OCO1)OCO3 [(-)-Bicuculline methiodide] | 108 ± 8.7
COc1ccc(C(=O)c2c(C)n(CCN3CCOCC3)c3cc(I)ccc23)cc1 | 149 ± 18
